Measured values reported in PubChem BioAssay (NCI).
Compounds without any hit were thinned out: in the full panel of roughly 79,000, 15% have a hit. The source made the active and inactive calls. Cut-off read from the data, not from the text of the source: active = growth inhibition above about 70%; inactive = the rest.

How the values were obtained:
[1] = NCI Yeast Anticancer Drug Screen. Data for the sgs1 strain (AID 173);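 note: 0% = growth of vehicle-only control cultures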; settings: S. cerevisiae sgs1 mutant, active compounds read high
How it was run: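 Screen format: yeast with repair or checkpoint alterations, compound exposure, growth read relative to vehicle.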

[2] = NCI Yeast Anticancer Drug Screen. Data for the mlh1 rad18 strain (AID 175); settings: S. cerevisiae mlh1 rad18 strain growth inhibition, active compounds read high
How it was run: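 Vehicle-treated cultures served as the reference for growth inhibition in a yeast strain carrying DNA damage repair alterations exposed to each compound.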

[3] = NCI Yeast Anticancer Drug Screen. Data for the rad18 strain (AID 177); settings: S. cerevisiae rad18 mutant growth inhibition, active compounds read high
How it was run: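 Test articles were incubated with altered yeast defective in DNA damage repair. Results are given as inhibition of growth versus vehicle.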

[4] = NCI Yeast Anticancer Drug Screen. Data for the rad52 strain (AID 147);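 note: 0% = growth of vehicle-treated control cultures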; settings: S. cerevisiae rad52 mutant growth inhibition, active compounds read high
How it was run: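 Vehicle-treated cultures served as the reference for growth inhibition of compound-exposed yeast bearing a DNA repair mutation.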

[5] = NCI Yeast Anticancer Drug Screen. Data for the wt1 strain (AID 149);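 note: 0% = growth of vehicle-treated wt1 cultures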; settings: S. cerevisiae wt1 strain (SPY 50644) growth inhibition, active compounds read high
How it was run: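 wt1 strain grown with compound or vehicle; inhibition taken from the growth difference.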

[6] = NCI Yeast Anticancer Drug Screen. Data for the rad50EPP+ strain (AID 151);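 note: 0% = growth of vehicle-treated control cultures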; settings: S. cerevisiae rad50 mutant strain, active compounds read high
How it was run: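 In this screen, rad50EPP+ yeast were exposed to compounds. Growth inhibition was scored against vehicle-treated controls.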

[7] = NCI Yeast Anticancer Drug Screen. Data for the mgt1 strain (AID 153); settings: S. cerevisiae mgt1 mutant growth inhibition, active compounds read high
How it was run: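 mgt1 strain exposed; growth vs vehicle control recorded as inhibition.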

[8] = NCI Yeast Anticancer Drug Screen. Data for the rad50 strain (AID 155);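 note: 0% = growth of vehicle-only cultures of the same strain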; settings: S. cerevisiae rad50 strain growth inhibition, active compounds read high
How it was run: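 DNA repair mutant yeast, compound exposure, growth read-out; inhibition is taken relative to vehicle.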

[9] = NCI Yeast Anticancer Drug Screen. Data for the mec2-1 strain (AID 157); settings: S. cerevisiae mec2-1 strain, active compounds read high
How it was run: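 Vehicle-treated cultures served as reference for growth inhibition of compound-exposed mec2-1 yeast.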

[10] = NCI Yeast Anticancer Drug Screen. Data for the rad14 strain (AID 159);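 note: 0% = growth of vehicle-treated control cultures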; settings: S. cerevisiae rad14 strain growth inhibition, active compounds read high
How it was run: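 DNA repair-defective yeast, compound-exposed; % growth inhibition derived by comparison with vehicle-treated controls.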

[11] = NCI Yeast Anticancer Drug Screen. Data for the CLN2oe strain (AID 163);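 note: 0% = growth of vehicle-only control cultures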; settings: S. cerevisiae CLN2oe strain, active compounds read high
How it was run: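 Inhibition relative to vehicle-treated yeast is reported. Cells: strain with genetic alteration in cell-cycle control, grown with compound.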

[12] = NCI Yeast Anticancer Drug Screen. Data for the cln2 rad14 strain (AID 165);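 note: 0% = growth equal to vehicle treated cultures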; settings: S. cerevisiae cln2 rad14 strain, active compounds read high
How it was run: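 Each compound was tested on cln2 rad14 yeast. Inhibition of growth was calculated against vehicle-exposed controls.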

[13] = NCI Yeast Anticancer Drug Screen. Data for the bub3 strain (AID 167); settings: S. cerevisiae bub3 mutant strain, active compounds read high
How it was run: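 In this screen, a yeast mutant lacking normal mitotic checkpoint function is challenged with compound. Relative growth versus vehicle gives the inhibition value.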

[14] = NCI Yeast Anticancer Drug Screen. Data for the wt2 strain (AID 169);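 note: 0% = growth of vehicle-treated yeast cultures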; settings: S. cerevisiae wt2 strain growth inhibition, active compounds read high
How it was run: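 Inhibition of yeast growth was determined after compound treatment, normalised to controls receiving only vehicle.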

[15] = NCI Yeast Anticancer Drug Screen. Data for the mlh1 strain (AID 171);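 note: 0% = growth of vehicle-treated control cultures of the same strain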; settings: S. cerevisiae mlh1 strain growth inhibition, active compounds read high
How it was run: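 Vehicle-normalised growth inhibition of a repair- or checkpoint-altered yeast strain following compound treatment.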

[16] = NCI Yeast Anticancer Drug Screen. Data for the sgs1 mgt1 strain (AID 161);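 note: 0% = growth of cultures given vehicle only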; settings: S. cerevisiae sgs1 mgt1 strain, active compounds read high
How it was run: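 Test agents were incubated with a DNA-repair-mutant yeast strain. Growth was then read and compared against vehicle-treated controls.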

[17] = at 5.0 µM (retest, dose inferred, filed as 0.5)
[18] = at 50.0 µM (retest, dose inferred, filed as 5.0)

Measured: growth inhibition

COC1CC(CC2CCC(C)C(C(C)C(=O)O)O2)OC2(OC(C)(C3CCC(C)(C4OC(C5OC(O)(CO)C(C)CC5C)CC4C)O3)CC2C)C1C (stereo not drawn)
inactive: [2]; [17] 30% | [3]; at 1.2 µM -17% | [3]; at 3.7 µM -25% | [3]; at 11.0 µM -11%
active: [1]; at 33.0 µM 88% | [1]; at 100.0 µM 97% | [2]; [18] 96% | [2]; at 50.0 µM 87.8% | [3]; at 33.0 µM 93% | [3]; at 100.0 µM 97%

O=C(O)C1C2CCC(C2)C1c1ccccc1 (stereo not drawn)
active: [13]; at 33.0 µM 77% | [13]; [18] 90% | [13]; at 50.0 µM 95% | [13]; at 100.0 µM 94%
inactive: [4]; at 1.2 µM -1% | [4]; at 3.7 µM -3% | [4]; at 11.0 µM -6% | [4]; at 33.0 µM -3% | [4]; at 100.0 µM 20% | [5]; at 1.2 µM -1% | [5]; at 3.7 µM -2% | [5]; at 11.0 µM -4% | [5]; at 33.0 µM -1% | [5]; at 100.0 µM 26% | [6]; at 1.2 µM -1% | [6]; at 3.7 µM -2% | [6]; at 11.0 µM -2% | [6]; at 33.0 µM -2% | [6]; at 100.0 µM -3% | [7]; at 1.2 µM -1% | [7]; at 3.7 µM -1% | [7]; at 11.0 µM -4% | [7]; at 33.0 µM -5% | [7]; at 100.0 µM 31% | [8]; at 1.2 µM -10% | [8]; at 3.7 µM -51% | [8]; [17] -2% | [8]; at 11.0 µM 2% | [8]; at 33.0 µM -3% | [8]; [18] 10% | [8]; at 50.0 µM 19.4% | [8]; at 100.0 µM 34% | [9]; at 1.2 µM -1% | [9]; at 3.7 µM -4% | [9]; [17] -8% | [9]; at 11.0 µM -7% | [9]; at 33.0 µM -1% | [9]; [18] 8% | [9]; at 50.0 µM 14.4% | [9]; at 100.0 µM 31% | [10]; at 1.2 µM 0% | [10]; at 3.7 µM 0% | [10]; at 11.0 µM -5% | [10]; at 33.0 µM -8% | [10]; at 100.0 µM 13% | [11]; at 1.2 µM -7% | [11]; at 3.7 µM -10% | [11]; at 11.0 µM -6% | [11]; at 33.0 µM -1% | [11]; at 100.0 µM 18% | [12]; [17] -6% | [12]; [18] 8% | [12]; at 50.0 µM 11% | [13]; at 1.2 µM -1% | [13]; at 3.7 µM 11% | [13]; [17] 29% | [13]; at 11.0 µM 36% | [14]; at 1.2 µM -1% | [14]; at 3.7 µM 7% | [14]; at 11.0 µM -3% | [14]; at 33.0 µM 0% | [14]; at 100.0 µM 37% | [15]; at 1.2 µM -2% | [15]; at 3.7 µM -2% | [15]; at 11.0 µM -1% | [15]; at 33.0 µM -2% | [15]; at 100.0 µM 31% | [1]; at 1.2 µM -2% | [1]; at 3.7 µM 0% | [1]; at 11.0 µM 3% | [1]; at 33.0 µM 15% | [1]; at 100.0 µM 66% | [2]; [17] -1% | [2]; [18] 6% | [2]; at 50.0 µM 20.1% | [3]; at 1.2 µM 0% | [3]; at 3.7 µM -1% | [3]; at 11.0 µM -5% | [3]; at 33.0 µM 1% | [3]; at 100.0 µM 47%

CC1=C(O)C(=O)C=C2C1=CC=C1[C@@]2(C)CCC2(C)[C@@H]3C[C@@H](C)C(=O)C[C@]3(C)CC[C@]12C (stereo partly drawn)
active: [4]; at 11.0 µM 98% | [4]; at 33.0 µM 98% | [4]; at 100.0 µM 96% | [5]; at 11.0 µM 96% | [5]; at 33.0 µM 97% | [5]; at 100.0 µM 96% | [8]; at 11.0 µM 96% | [8]; at 33.0 µM 97% | [8]; [18] 97% | [8]; at 50.0 µM 88.3% | [8]; at 100.0 µM 97% | [9]; at 11.0 µM 97% | [9]; at 33.0 µM 98% | [9]; [18] 99% | [9]; at 50.0 µM 90.5% | [9]; at 100.0 µM 96% | [10]; at 11.0 µM 94% | [10]; at 33.0 µM 97% | [10]; at 100.0 µM 95% | [16]; [18] 96% | [16]; at 50.0 µM 87.3% | [11]; at 11.0 µM 98% | [11]; at 33.0 µM 98% | [11]; at 100.0 µM 95% | [12]; [18] 97% | [12]; at 50.0 µM 86.5% | [13]; at 11.0 µM 96% | [13]; at 33.0 µM 97% | [13]; [18] 97% | [13]; at 50.0 µM 87.9% | [13]; at 100.0 µM 96% | [14]; at 11.0 µM 93% | [14]; at 33.0 µM 97% | [14]; at 100.0 µM 96% | [1]; at 11.0 µM 96% | [1]; at 33.0 µM 97% | [1]; at 100.0 µM 96% | [2]; [18] 97% | [2]; at 50.0 µM 88.2% | [3]; at 11.0 µM 96% | [3]; at 33.0 µM 98% | [3]; at 100.0 µM 97%
inactive: [4]; at 1.2 µM 41% | [4]; at 3.7 µM 58% | [5]; at 1.2 µM 9% | [5]; at 3.7 µM 8% | [6]; at 1.2 µM 9% | [6]; at 3.7 µM 12% | [6]; at 11.0 µM 29% | [6]; at 33.0 µM 32% | [6]; at 100.0 µM 59% | [8]; at 1.2 µM 11% | [8]; at 3.7 µM 28% | [8]; [17] 4% | [9]; at 1.2 µM 5% | [9]; at 3.7 µM 24% | [9]; [17] 4% | [10]; at 1.2 µM -26% | [10]; at 3.7 µM -13% | [16]; [17] 16% | [11]; at 1.2 µM -13% | [11]; at 3.7 µM 10% | [12]; [17] 35% | [13]; at 1.2 µM -19% | [13]; at 3.7 µM -6% | [13]; [17] 38% | [14]; at 1.2 µM 0% | [14]; at 3.7 µM 0% | [1]; at 1.2 µM 17% | [1]; at 3.7 µM 42% | [2]; [17] 41% | [3]; at 1.2 µM 9% | [3]; at 3.7 µM 28%
